According to PubChem BioAssay:
Inconclusive results are not listed. Calls of active or inactive are those of the source.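 Rule for the calls, unless noted: active = GFP signal, as percent of the solvent control, above the screen mean plus 3 SD, about 149; inconclusive = no reading because the compound's own fluorescence upset strain identification; inactive = the rest.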

Tests used:
[1] = yeast TOR pathway RPL19A-GFP modulators, primary screen, cell-based, S. cerevisiae, multiplex flow cytometry (AID 1862; in the data active = percent of DMSO control GFP below about 86%;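 note: lower values mimic rapamycin by blocking the RPL19A rise seen in DMSO cells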); details: S. cerevisiae RPL19A-GFP strain, flow cytometry fluorescence, 3 h; at 10 µM; stronger effect = lower value
[2] = modulators of MEP2-GFP levels in yeast, primary screen, S. cerevisiae, multiplex flow cytometry (AID 1867;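 active = GFP response, as percent of the DMSO control, above the screen-wide mean plus 3 SD, about 139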;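 note: median GFP channel fluorescence of barcode-gated MEP2-GFP cells measured by flow cytometry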); details: S. cerevisiae MEP2-GFP strain, 3 h, at 10 µM, stronger effect = higher value, 100% means same as DMSO wells
[3] = modulators of CIT2-GFP expression in yeast, primary screen, S. cerevisiae, GFP fusion, multiplex flow cytometry (AID 1870;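 active = percent response above a set limit, the screen-wide mean plus 3 SD, cut at about 130% in these data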;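 note: barcoded CIT2-GFP strain pooled with four other GFP strains with rapamycin as positive control; median GFP fluorescence per well over plate mean of DMSO wells so 100% = DMSO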); details: 3 h, at 10 µM, stronger effect = higher value
[4] = modulators of LAP4-GFP expression in yeast, primary screen, S. cerevisiae, multiplex flow cytometry (AID 1873); details: 3 h, at 10 µM, stronger effect = higher value
[5] = modulators of AGP1-GFP expression in yeast TOR pathway, primary screen, cell-based, multiplex flow cytometry, S. cerevisiae (AID 1887;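 active = GFP signal above the screen-wide mean plus 3 SD, that is over about 124.5% of the solvent control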;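 note: AGP1-GFP fusion strain of S. cerevisiae within a five-strain barcoded multiplex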); details: 3 h, at 10 µM, stronger effect = higher value
[6] = inhibitors of CD8+ T cell-vesicle binding, pilot screen, LFA-1/ICAM-1 modulator project, MLPCN validation set, flow cytometry (AID 2523;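 active = response below a set limit, under 55% cells CD8-positive and vesicle-bound, and CD8 cells' 90th-percentile brightness under 279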;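 for vesicle binding response: mean PE anti-B7-1 fluorescence of CD8+ cells relative to row control; 100% = QL9-loaded vesicles with DMSO vehicle in the same plate row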); details: 2C mouse CD8+ T cells, at 7 µM, stronger effect = lower value; double positive events: measured here: CD8+/vesicle+ event percentage
[7] = target: Integrin beta-1 (Homo sapiens) + Integrin alpha-4 (Homo sapiens) (UniProt P13612+P05556); assay: inhibition of HUTS-21 binding to VLA-4, pilot screen, VLA-4 allosteric modulator project, U937 cells, HUTS-21 mAb, flow cytometry, validation set (AID 2674;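 active = inhibition above 50%, about 3 SD of the validation set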;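 note: antibody binding induced by the VLA-4 ligand LDV present at three times its Kd; 0% = LDV ligand with antibody and no compound and 100% = antibody without LDV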); details: HUTS-21 LIBS mAb binding, at 6.7 µM, stronger effect = higher value, binding induced by LDV ligand
Chain of Integrin beta-1 (Homo sapiens) + Integrin alpha-4 (Homo sapiens) (P05556 whole entry, looked up): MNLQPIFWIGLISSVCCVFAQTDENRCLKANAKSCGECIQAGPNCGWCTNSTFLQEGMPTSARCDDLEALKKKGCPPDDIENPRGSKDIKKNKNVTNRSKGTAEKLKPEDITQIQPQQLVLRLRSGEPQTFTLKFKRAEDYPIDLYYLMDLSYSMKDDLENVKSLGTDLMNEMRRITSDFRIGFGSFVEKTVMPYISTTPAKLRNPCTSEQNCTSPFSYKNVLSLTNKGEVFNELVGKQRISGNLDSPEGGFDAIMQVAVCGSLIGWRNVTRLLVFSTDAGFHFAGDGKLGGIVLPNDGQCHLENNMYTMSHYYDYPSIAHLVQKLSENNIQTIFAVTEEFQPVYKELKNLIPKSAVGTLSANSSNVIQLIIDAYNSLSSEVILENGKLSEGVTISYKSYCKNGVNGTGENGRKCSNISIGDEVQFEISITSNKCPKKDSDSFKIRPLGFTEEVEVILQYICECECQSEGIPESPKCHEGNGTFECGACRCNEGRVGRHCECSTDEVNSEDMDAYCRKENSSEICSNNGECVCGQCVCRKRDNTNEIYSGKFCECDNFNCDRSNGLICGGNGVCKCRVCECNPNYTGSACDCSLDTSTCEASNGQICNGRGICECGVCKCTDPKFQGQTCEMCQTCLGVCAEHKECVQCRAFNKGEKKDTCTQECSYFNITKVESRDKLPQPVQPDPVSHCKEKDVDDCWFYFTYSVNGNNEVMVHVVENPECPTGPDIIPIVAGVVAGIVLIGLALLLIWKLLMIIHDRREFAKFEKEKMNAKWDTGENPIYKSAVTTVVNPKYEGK
Chain of Integrin beta-1 (Homo sapiens) + Integrin alpha-4 (Homo sapiens) (P13612 whole entry, looked up): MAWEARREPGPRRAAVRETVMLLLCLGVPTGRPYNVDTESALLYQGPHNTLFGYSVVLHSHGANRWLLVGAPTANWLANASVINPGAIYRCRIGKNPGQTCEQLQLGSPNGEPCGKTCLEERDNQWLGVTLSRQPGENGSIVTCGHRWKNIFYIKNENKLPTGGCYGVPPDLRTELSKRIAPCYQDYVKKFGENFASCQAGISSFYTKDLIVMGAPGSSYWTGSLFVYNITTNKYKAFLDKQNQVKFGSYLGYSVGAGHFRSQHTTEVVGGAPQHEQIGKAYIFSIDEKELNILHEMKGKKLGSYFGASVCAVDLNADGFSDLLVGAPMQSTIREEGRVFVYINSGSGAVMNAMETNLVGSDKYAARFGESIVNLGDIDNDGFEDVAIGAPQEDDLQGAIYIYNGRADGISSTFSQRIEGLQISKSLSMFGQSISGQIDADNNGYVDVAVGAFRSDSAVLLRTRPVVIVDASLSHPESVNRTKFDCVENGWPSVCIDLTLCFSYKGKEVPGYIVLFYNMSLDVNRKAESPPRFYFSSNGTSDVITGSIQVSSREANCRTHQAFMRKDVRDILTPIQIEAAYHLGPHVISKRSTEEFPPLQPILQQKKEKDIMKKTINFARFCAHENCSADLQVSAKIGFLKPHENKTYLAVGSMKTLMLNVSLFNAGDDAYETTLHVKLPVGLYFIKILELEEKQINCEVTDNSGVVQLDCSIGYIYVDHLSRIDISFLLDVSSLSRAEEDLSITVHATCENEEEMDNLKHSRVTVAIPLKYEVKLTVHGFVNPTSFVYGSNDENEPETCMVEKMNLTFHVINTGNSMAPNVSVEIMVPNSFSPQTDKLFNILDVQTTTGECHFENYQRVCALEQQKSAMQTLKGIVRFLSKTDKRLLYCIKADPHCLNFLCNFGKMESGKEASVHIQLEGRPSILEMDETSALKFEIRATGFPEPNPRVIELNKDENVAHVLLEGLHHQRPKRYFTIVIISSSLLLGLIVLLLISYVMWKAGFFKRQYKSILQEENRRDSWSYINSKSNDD

[8] = superoxide lowering in aged yeast cells, pilot screen, validation compound set (AID 2706;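 active = superoxide response below 65% of plate, a cut near 3 SD across the whole screen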;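 note: yeast exposed to compound for one week at 30 degrees C before staining; 100% = mean of all compound wells on the same plate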); details: S. cerevisiae aging, superoxide DHE fluorescence; at 10 µM; stronger effect = lower value
[9] = target: Beta-adrenergic receptor kinase 1 (Homo sapiens) (UniProt P25098); assay: GRK2 binders displacing RNA aptamer, biochemical, validation, human GRK2, bead flow cytometry (AID 488806;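 active = aptamer binding inhibition above 30%, about 3 SD of noise from non-fluorescent compounds; inactive = inhibition at or below 30%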); details: bead-bound GRK2, FAM-aptamer displacement, at 10 µM, stronger effect = higher value
Chain of Beta-adrenergic receptor kinase 1 (Homo sapiens) (P25098 whole entry, looked up): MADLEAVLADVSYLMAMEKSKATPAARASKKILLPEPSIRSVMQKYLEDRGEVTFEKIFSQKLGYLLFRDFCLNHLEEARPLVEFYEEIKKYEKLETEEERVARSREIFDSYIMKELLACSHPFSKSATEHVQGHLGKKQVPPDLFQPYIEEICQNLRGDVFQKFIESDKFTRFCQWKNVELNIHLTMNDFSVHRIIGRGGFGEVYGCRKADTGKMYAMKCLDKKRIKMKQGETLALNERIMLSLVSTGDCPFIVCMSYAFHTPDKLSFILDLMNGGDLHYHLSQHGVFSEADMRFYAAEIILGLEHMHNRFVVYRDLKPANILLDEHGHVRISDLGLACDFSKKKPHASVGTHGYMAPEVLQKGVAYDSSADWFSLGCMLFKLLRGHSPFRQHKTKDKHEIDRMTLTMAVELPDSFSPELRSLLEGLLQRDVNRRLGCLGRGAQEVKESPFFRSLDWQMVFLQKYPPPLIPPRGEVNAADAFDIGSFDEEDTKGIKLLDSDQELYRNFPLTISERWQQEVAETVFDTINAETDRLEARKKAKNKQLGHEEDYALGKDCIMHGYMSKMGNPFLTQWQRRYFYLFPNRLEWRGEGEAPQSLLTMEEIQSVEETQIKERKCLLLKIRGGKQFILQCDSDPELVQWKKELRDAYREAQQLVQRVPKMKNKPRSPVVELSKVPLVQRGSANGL

[10] = target: Beta-2 adrenergic receptor (Homo sapiens) (UniProt P07550); assay: beta2AR agonists driving receptor internalization, pilot screen, cell-based, FAP fluorogen, flow cytometry, validation set (AID 504459;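 active = percent response above 42, roughly 3 SD of non-fluorescent test compounds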;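 note: agonist-driven loss of surface beta2AR via internalization measured by FAP dye flow cytometry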); details: Am2.2-beta2AR cells, FAP surface receptor flow cytometry; at 10 µM; stronger effect = higher value
Chain of Beta-2 adrenergic receptor (Homo sapiens) (P07550 whole entry, looked up): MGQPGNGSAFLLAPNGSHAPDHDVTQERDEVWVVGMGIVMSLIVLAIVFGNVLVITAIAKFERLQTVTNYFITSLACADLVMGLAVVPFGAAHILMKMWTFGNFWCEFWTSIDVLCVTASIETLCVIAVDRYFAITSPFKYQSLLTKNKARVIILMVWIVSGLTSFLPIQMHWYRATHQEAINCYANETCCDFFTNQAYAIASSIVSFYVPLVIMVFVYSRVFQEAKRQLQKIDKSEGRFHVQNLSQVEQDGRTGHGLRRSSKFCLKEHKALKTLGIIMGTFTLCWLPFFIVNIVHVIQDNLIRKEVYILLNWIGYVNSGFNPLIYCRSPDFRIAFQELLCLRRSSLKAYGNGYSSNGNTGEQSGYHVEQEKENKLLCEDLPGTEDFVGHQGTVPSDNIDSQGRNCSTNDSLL

[11] = target: AP-2 complex subunit beta (Homo sapiens) (UniProt P63010); assay: inhibitors of arrestin peptide binding to AP2, pilot screen, biochemical, validation set, GST-AP2 beads, flow cytometry (AID 504541;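 active = inhibition above 54%, about 3 SD of non-fluorescent compounds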;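 note: AP2 carries R879A mutation and is captured from E. coli lysate; bead-bound FITC arrestin peptide fluorescence measuring arrestin peptide binding to AP2; 0% = DMSO wells and 100% = excess unlabeled arrestin peptide control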); details: FITC arrestin peptide, at 10 µM, stronger effect = higher value, AP2 beta2 appendage fragment, R879A mutant
Chain of AP-2 complex subunit beta (Homo sapiens) (P63010 whole entry, looked up, the tested form may be a part, one chain of several): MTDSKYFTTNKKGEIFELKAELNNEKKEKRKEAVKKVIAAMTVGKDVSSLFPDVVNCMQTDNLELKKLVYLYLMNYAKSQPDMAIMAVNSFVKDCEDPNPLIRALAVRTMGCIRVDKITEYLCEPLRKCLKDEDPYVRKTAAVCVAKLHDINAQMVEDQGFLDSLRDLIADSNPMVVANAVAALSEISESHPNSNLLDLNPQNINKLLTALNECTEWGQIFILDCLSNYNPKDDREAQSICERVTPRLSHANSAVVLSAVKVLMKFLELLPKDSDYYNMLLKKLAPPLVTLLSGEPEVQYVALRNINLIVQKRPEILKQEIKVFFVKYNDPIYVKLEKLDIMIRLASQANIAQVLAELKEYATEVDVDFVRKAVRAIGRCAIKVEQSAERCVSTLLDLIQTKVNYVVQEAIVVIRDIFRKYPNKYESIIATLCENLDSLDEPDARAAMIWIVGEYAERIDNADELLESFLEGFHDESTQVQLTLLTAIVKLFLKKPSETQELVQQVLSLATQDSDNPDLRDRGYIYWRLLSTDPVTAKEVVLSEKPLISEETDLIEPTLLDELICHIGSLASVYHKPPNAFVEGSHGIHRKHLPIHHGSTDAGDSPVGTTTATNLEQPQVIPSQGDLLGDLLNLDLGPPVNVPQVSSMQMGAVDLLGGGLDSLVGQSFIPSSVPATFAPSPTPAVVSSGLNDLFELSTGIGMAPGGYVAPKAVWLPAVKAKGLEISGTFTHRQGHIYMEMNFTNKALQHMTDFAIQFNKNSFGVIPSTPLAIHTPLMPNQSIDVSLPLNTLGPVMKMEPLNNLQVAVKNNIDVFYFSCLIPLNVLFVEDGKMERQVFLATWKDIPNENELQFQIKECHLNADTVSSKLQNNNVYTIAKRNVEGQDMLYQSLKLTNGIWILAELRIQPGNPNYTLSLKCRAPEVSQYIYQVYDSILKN

[12] = yeast V-ATPase proton transport modulators, S. cerevisiae, pHLuorin, HTS validation (AID 504600; in the data active = response above about 15%;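 note: plate controls were DMSO for no effect and reference compound for full effect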); details: S. cerevisiae pHLuorin cytosolic pH, at 10 µM, stronger effect = higher value
[13] = tested on: anti-desmoglein-3 scFv antibody binding to human DSG3; assay: inhibitors of anti-DSG3 scFv binding to DSG3, pilot screen, biochemical, validation compound set, bead-based, flow cytometry (AID 588368;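 active = binding below the plate cutoff, the plate median minus 3 SD, with a reading above zero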;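 note: signal is the median channel fluorescence of bead-bound GFP antibody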); details: Protein G beads, DSG3-Fc, scFv-GFP binding, at 10 µM, stronger effect = lower value
[14] = inhibitors of fungal efflux pumps CDR1, CDR2, MDR1, pilot screen, validation compound set, multiplex, phenotypic (AID 588506;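 active = efflux inhibition above 0.42, the validation set average plus 4 SD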;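 note: Nile Red retained in cells so higher fluorescence means more efflux inhibition; 0 = negative control wells and 1 = enniatin B 25 µM full block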); details: S. cerevisiae pump-expressing triplex, Nile Red efflux flow cytometry; at 10 µM; stronger effect = higher value; the pumps come from Candida albicans
[15] = target: ATP-binding cassette sub-family B member 6 (Homo sapiens) (UniProt Q9NP58); assay: ABCB6 transporter inhibitors, pilot screen, K562-ABCB6 cells, flow cytometry, validation set (AID 588550;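 active = inhibition above the screen-wide mean plus 3 SD, about 51%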;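 note: 0% = DMSO wells and 100% = benzethonium chloride 70 µM positive control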); details: K562-ABCB6 porphyrin accumulation, 1 h, at 10 µM, stronger effect = higher value
Chain of ATP-binding cassette sub-family B member 6 (Homo sapiens) (Q9NP58 whole entry, looked up): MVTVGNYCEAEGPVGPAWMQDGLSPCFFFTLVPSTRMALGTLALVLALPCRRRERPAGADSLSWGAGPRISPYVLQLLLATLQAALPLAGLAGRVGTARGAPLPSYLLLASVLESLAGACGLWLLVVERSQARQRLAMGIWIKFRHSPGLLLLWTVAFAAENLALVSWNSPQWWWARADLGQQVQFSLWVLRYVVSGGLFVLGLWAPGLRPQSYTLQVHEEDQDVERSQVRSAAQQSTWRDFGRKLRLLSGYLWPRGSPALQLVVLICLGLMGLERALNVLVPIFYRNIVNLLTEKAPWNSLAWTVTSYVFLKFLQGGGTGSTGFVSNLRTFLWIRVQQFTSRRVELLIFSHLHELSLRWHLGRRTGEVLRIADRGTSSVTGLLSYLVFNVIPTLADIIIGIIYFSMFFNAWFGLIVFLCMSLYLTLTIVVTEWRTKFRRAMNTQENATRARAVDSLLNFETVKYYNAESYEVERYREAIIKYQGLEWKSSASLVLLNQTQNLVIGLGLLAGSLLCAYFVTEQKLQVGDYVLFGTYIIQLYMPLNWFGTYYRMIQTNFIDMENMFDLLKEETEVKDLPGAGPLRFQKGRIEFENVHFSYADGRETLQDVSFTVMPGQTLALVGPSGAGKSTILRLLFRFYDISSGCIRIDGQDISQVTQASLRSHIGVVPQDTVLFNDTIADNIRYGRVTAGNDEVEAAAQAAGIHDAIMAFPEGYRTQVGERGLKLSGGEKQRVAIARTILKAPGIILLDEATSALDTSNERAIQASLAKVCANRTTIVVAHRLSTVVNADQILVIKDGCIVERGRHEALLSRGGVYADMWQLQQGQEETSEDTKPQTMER

[16] = promoters of myeloid differentiation in arrested cells, primary screen, cell-based, GFP/MAC1 double positive, flow cytometry, validation set (AID 588685;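 active = differentiation response of at least 50%, scaled between solvent and reference control, from cells with both markers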;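 note: compound exposure lasts four days before antibody staining and flow analysis; 0% = DMSO wells and 100% = 5 µM fulvestrant positive control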); details: ER-HoxA9 marrow cells, stronger effect = higher value, normalized: vehicle 0, fulvestrant 100

COc1ccc(Cc2noc(CN(C)CC3(N4CCOCC4)CCCCC3)n2)cc1OC
percent of DMSO control GFP [1]: 94.3% (inactive) | GFP response vs DMSO [2]: 99.7% (inactive) | percent response of DMSO control [3]: 106% (inactive) | GFP response vs DMSO [4]: 95.9% (inactive) | GFP response, % of DMSO [5]: 98.3% (inactive) | double positive events [6]: 60.5% | vesicle binding response [6]: 80.5% (inactive) | inhibition [7]: 2.93% (inactive) | superoxide response (% of plate) [8]: 108% (inactive) | aptamer binding inhibition [9]: 2% (inactive) | response [10]: 8.59% (inactive) | inhibition [11]: -7.18% (inactive) | response [12]: 2.83% (inactive) | binding (% of control) [13]: 102% (inactive) | efflux inhibition (fraction of control) [14]: 0.22 (inactive) | inhibition [15]: 36% (inactive) | differentiation response [16]: -10.4% (inactive)

O=C(NO)c1ccccc1O
percent of DMSO control GFP [1]: 103% (inactive) | GFP response vs DMSO [2]: 107% (inactive) | percent response of DMSO control [3]: 105% (inactive) | GFP response vs DMSO [4]: 94.8% (inactive) | GFP response, % of DMSO [5]: 106% (inactive) | double positive events [6]: 63.6% | vesicle binding response [6]: 158% (inactive) | inhibition [7]: 8.29% (inactive) | superoxide response (% of plate) [8]: 95.5% (inactive) | aptamer binding inhibition [9]: 2% (inactive) | response [10]: -0.56% (inactive) | inhibition [11]: 36.8% (inactive) | response [12]: -8.07% (inactive) | binding (% of control) [13]: 98.8% (inactive) | efflux inhibition (fraction of control) [14]: 0.03 (inactive) | inhibition [15]: 9% (inactive) | differentiation response [16]: -13.3% (inactive)

C[C@]12CC[C@@H]3c4ccc(O)cc4CC[C@H]3[C@@H]1CCC2=O
percent of DMSO control GFP [1]: 101% (inactive) | GFP response vs DMSO [2]: 100% (inactive) | percent response of DMSO control [3]: 95.4% (inactive) | GFP response vs DMSO [4]: 125% (inactive) | GFP response, % of DMSO [5]: 94.8% (inactive) | double positive events [6]: 60.6% | vesicle binding response [6]: 34.4% (inactive) | inhibition [7]: -13.9% (inactive) | superoxide response (% of plate) [8]: 98.7% (inactive) | aptamer binding inhibition [9]: 2% (inactive) | response [10]: -0.01% (inactive) | inhibition [11]: 9.61% (inactive) | response [12]: -0.09% (inactive) | binding (% of control) [13]: 98.9% (inactive) | efflux inhibition (fraction of control) [14]: -0.32 (inactive) | inhibition [15]: 8% (inactive) | differentiation response [16]: 0.24% (inactive)

COc1ccc(C(=O)CCN2CCc3cc(OC)c(OC)cc3C2)cc1
percent of DMSO control GFP [1]: 104% (inactive) | GFP response vs DMSO [2]: 116% (inactive) | percent response of DMSO control [3]: 107% (inactive) | GFP response vs DMSO [4]: 70.3% (inactive) | GFP response, % of DMSO [5]: 99.7% (inactive) | double positive events [6]: 59% | vesicle binding response [6]: 115% (inactive) | inhibition [7]: 1.12% (inactive) | superoxide response (% of plate) [8]: 111% (inactive) | aptamer binding inhibition [9]: 2% (inactive) | response [10]: 2.49% (inactive) | inhibition [11]: -1.91% (inactive) | response [12]: -2.28% (inactive) | binding (% of control) [13]: 96.7% (inactive) | efflux inhibition (fraction of control) [14]: 0.42 (inactive) | inhibition [15]: 13% (inactive) | differentiation response [16]: 4.97% (inactive)

Cc1ccc2[nH]c3c(=O)n(CCc4cnc[nH]4)cnc3c2c1
percent of DMSO control GFP [1]: 96.4% (inactive) | GFP response vs DMSO [2]: 99.7% (inactive) | percent response of DMSO control [3]: 105% (inactive) | GFP response vs DMSO [4]: 97% (inactive) | GFP response, % of DMSO [5]: 103% (inactive) | double positive events [6]: 65.2% | vesicle binding response [6]: 172% (inactive) | inhibition [7]: -17.2% (inactive) | superoxide response (% of plate) [8]: 93.1% (inactive) | aptamer binding inhibition [9]: 0% (inactive) | response [10]: -13.6% (inactive) | inhibition [11]: -15.4% (inactive) | response [12]: 1.97% (inactive) | binding (% of control) [13]: 103% (inactive) | efflux inhibition (fraction of control) [14]: -0.58 (inactive) | inhibition [15]: 10% (inactive) | differentiation response [16]: -14.8% (inactive)

COc1cc(-c2cccs2)cc(=O)c2c(C)oc(C)c12
percent of DMSO control GFP [1]: 97.6% (inactive) | GFP response vs DMSO [2]: 105% (inactive) | percent response of DMSO control [3]: 84.4% (inactive) | GFP response vs DMSO [4]: 142% (inactive) | GFP response, % of DMSO [5]: 93.2% (inactive) | double positive events [6]: 62.6% | vesicle binding response [6]: 235% (inactive) | inhibition [7]: -160% (inactive) | superoxide response (% of plate) [8]: 96.1% (inactive) | aptamer binding inhibition [9]: -1% (inactive) | response [10]: 54% (active) | inhibition [11]: 54.7% (active) | response [12]: -7.46% (inactive) | binding (% of control) [13]: 105% (inactive) | efflux inhibition (fraction of control) [14]: 0.26 (inactive) | inhibition [15]: 2% (inactive) | differentiation response [16]: 4% (inactive)

CC(=O)c1cccc2c(O)c(C3=Nc4ccccc4C3=O)[nH]c12
percent of DMSO control GFP [1]: 88% (inactive) | GFP response vs DMSO [2]: 118% (inactive) | percent response of DMSO control [3]: 114% (inactive) | GFP response vs DMSO [4]: 85.3% (inactive) | GFP response, % of DMSO [5]: 90.8% (inactive) | double positive events [6]: 69.7% | vesicle binding response [6]: 202% (inactive) | inhibition [7]: -29.4% (inactive) | superoxide response (% of plate) [8]: 129% (inactive) | aptamer binding inhibition [9]: 4% (inactive) | response [10]: -1.02% (inactive) | inhibition [11]: -5.62% (inactive) | response [12]: 0.43% (inactive) | binding (% of control) [13]: 103% (inactive) | efflux inhibition (fraction of control) [14]: 0.23 (inactive) | inhibition [15]: 9% (inactive) | differentiation response [16]: 4.91% (inactive)

O=C(Nc1ccc(C(=O)NC2CCCCC2)cc1)c1cccnc1
percent of DMSO control GFP [1]: 99.5% (inactive) | GFP response vs DMSO [2]: 101% (inactive) | percent response of DMSO control [3]: 107% (inactive) | GFP response vs DMSO [4]: 119% (inactive) | GFP response, % of DMSO [5]: 105% (inactive) | double positive events [6]: 57.6% | vesicle binding response [6]: 232% (inactive) | inhibition [7]: -0.43% (inactive) | superoxide response (% of plate) [8]: 113% (inactive) | aptamer binding inhibition [9]: 1% (inactive) | response [10]: -3.04% (inactive) | inhibition [11]: -15.9% (inactive) | response [12]: 1.36% (inactive) | binding (% of control) [13]: 95.1% (inactive) | efflux inhibition (fraction of control) [14]: -0.17 (inactive) | inhibition [15]: 13% (inactive) | differentiation response [16]: -4% (inactive)

Cc1ccc(C(=O)COC(=O)c2cnccn2)cc1[N+](=O)[O-]
percent of DMSO control GFP [1]: 99.1% (inactive) | GFP response vs DMSO [2]: 99.6% (inactive) | percent response of DMSO control [3]: 110% (inactive) | GFP response vs DMSO [4]: 82% (inactive) | GFP response, % of DMSO [5]: 82.5% (inactive) | double positive events [6]: 58.1% | vesicle binding response [6]: 226% (inactive) | inhibition [7]: -18.2% (inactive) | superoxide response (% of plate) [8]: 97.6% (inactive) | aptamer binding inhibition [9]: 4% (inactive) | response [10]: -3.42% (inactive) | inhibition [11]: -6.78% (inactive) | response [12]: -1.08% (inactive) | binding (% of control) [13]: 103% (inactive) | efflux inhibition (fraction of control) [14]: 0.01 (inactive) | inhibition [15]: 12% (inactive) | differentiation response [16]: -21.6% (inactive)

CCOC(=O)N1CCN(Cc2nc(Cc3cccc(F)c3)no2)CC1
percent of DMSO control GFP [1]: 102% (inactive) | GFP response vs DMSO [2]: 105% (inactive) | percent response of DMSO control [3]: 100% (inactive) | GFP response vs DMSO [4]: 99.9% (inactive) | GFP response, % of DMSO [5]: 101% (inactive) | double positive events [6]: 64.5% | vesicle binding response [6]: 171% (inactive) | inhibition [7]: -3.57% (inactive) | superoxide response (% of plate) [8]: 103% (inactive) | aptamer binding inhibition [9]: 5% (inactive) | response [10]: 0.58% (inactive) | inhibition [11]: -8.69% (inactive) | response [12]: 2.06% (inactive) | binding (% of control) [13]: 94.8% (inactive) | efflux inhibition (fraction of control) [14]: 0.02 (inactive) | inhibition [15]: 13% (inactive) | differentiation response [16]: 4.15% (inactive)
